From PubChem BioAssay (EPA / NIEHS) come the findings set out here.

Calls of active or inactive are those of the source. Rule for the calls: active = hit-call score of the fitted dose curve at least 0.9, where 1 is the maximum; inactive = score below 0.9.

Read-out in the test: Interferon-gamma inducible Protein 10 (IP10), CXCL10 (gene 3627)
In words: BSK_BE3C_IP10: BioMAP Diversity Plus: BE3C Assay for Interferon-gamma inducible Protein 10 (IP10) Biomarker Activity (AID 2283034). As to conditions: primary human bronchial epithelial cells; actives raise or lower the signal. How it is done: BSK_BE3C is a cell-based, multiplexed-readout assay that uses bronchial epithelial cell, a human lung primary cell, with measurements taken at 24 hours after chemical dosing in a 96-well plate.BSK_BE3C_IP10 is an assay component measured in the BSK_BE3C assay. It measures IP-10 antibody related to regulation of gene expression using ELISA technology.Data from the assay component BSK_BE3C_IP10 was analyzed into 1 assay endpoint. This assay endpoint, BSK_BE3C_IP10, was analyzed with bidirectional fitting relative to DMSO as the negative control and baseline of activity. Using a type of binding reporter, gain or loss-of-signal activity can be used to understand changes in the signaling as they relate to the gene CXCL10. Furthermore, this assay endpoint can be referred to as a primary readout, because this assay has produced multiple assay endpoints where this one serves a signaling function. To generalize the intended target to other relatable targets, this assay endpoint is annotated to the cytokine intended target family, where the subfamily is chemotactic factor.
The levels of cell surface (or secreted, indicated by the prefix "s") biomarker endpoints were measured by ELISA. Overt cytotoxicity to cells in confluent adherent cultures (all systems other than the BT system) was assessed by measuring total protein levels using sulforhodamine B (SRB) staining in parallel cultures at the time of biomarker measurements, indicated as SRB endpoints. For proliferation assays for adherent cell types, individual cell types are cultured at sub-confluence and relative cell numbers quantified by SRB staining at time points optimized for each system (48 h: 3C and CASM3C systems; 72 h: BT and HDF3CGF systems; 96 h: SAg system). SRB was performed by staining cells with 0.1% SRB after fixation with 10% TCA and reading wells at 560 nm.Viability and proliferation of PBMC (T cells) was quantified by Alamar Blue reduction for the SAg and BT systems. For PBMC viability (referred to as PBMC Cytotoxicity within the assay endpoint names), cells were plated (75,000/well in a 96-well plate) and then chemical samples added for 1 h before addition of activators, SEB and TSST-1 (20 ng/mL final concentration each). Cells were incubated for 90 h. Then, Alamar Blue (20 uL/well) (Invitrogen, Cat DAL1100) was added for 6 h, and the plates were read with a fluorescence microplate reader at 546/580 nm (excitation/emission). For PBMC proliferation, cells were plated and activated as above but incubated for only 16 h prior to addition of Alamar Blue. Plates were read after 6 h.
In the case of `COc1cc(C=O)cc2c1[C@H](COC(N)=O)[C@]1(OC(C)=O)ON2C[C@H]2[C@@H]1N2C(C)=O`, the AC50 was 2.72 µM (active).

Regarding `CCC(C)c1ccc(O)cc1` (stereo not given), the result was inactive.

Consider `Nc1ccc(Cl)cc1N`, for which the outcome was inactive.

In the case of `Oc1ccc2ccc3cccc4ccc1c2c34`, the AC50 is 31.3 µM (active).

For the compound `CCN(CC)N=O`, the outcome was inactive.

For `Nc1ccc(Cc2ccc(N)cc2)cc1`, the result was inactive.

For the compound `CC(C)COC(=O)c1ccccc1C(=O)OCC(C)C`, the outcome was inactive.

In the case of `CC(C)(C)OOC(=O)c1ccccc1`, the result was inactive.

With `ClC1=C(Cl)C2(Cl)C3C(Cl)C=CC3C1(Cl)C2(Cl)Cl` (stereo not given), the AC50 is 32.3 µM (active).

Take `COC(=O)c1ccccc1N`: the outcome was inactive.

Take `C=CCc1ccc2c(c1)OCO2`: the result was inactive.

Take `Nc1cc(Cl)cc(C(=O)O)c1Cl`: the result was inactive.

Consider `Clc1ccc(Cl)c(Cl)c1`, for which the result was inactive.

In the case of `O=C(Nc1ccccc1)c1ccccc1I`, the outcome was inactive.

For the compound `Cc1ccc(N)c(N)c1`, the outcome was inactive.

Take `CC(C)(O)c1cnn2c(-c3ccc(F)c(-c4c(F)cccc4C#N)c3)cnc2n1`: the AC50 was 31.7 µM (active).

As for `CC(C)N(Cc1ccccc1)C(=O)C(C)(C)C`, the result was inactive.

On to `CCCSC(=O)N(CCC)CCC`, for which the outcome was inactive.

In the case of `CCCCCCCCCCCCCN1CC(C)OC(C)C1` (stereo not given), the result was inactive.

On to `CN(C)c1ccc(C(=O)c2ccc(N(C)C)cc2)cc1`, for which the outcome was inactive.

Regarding `Clc1ccc(C(c2ccc(Cl)cc2)C(Cl)(Cl)Cl)cc1`, the outcome was inactive.

As for `CCC[CH2][Sn]([Cl])([CH2]CCC)[CH2]CCC`, the AC50 is 0.324 µM (active).

Take `COC(=O)Nc1nc2ccccc2[nH]1`: the outcome was inactive.

On to `Cc1ccc(N)cc1`, for which the outcome was inactive.

On to `CNC(=O)Oc1cccc2c1OC(C)(C)C2`, for which the result was inactive.

Regarding `OCCOCCO`, the outcome was inactive.

In the case of `ClCCOCCCl`, the result was inactive.

`[As]#[In]`: the result was inactive.

With `OCCCl`, the outcome was inactive.

For `O=C1CCCO1`, the outcome was inactive.

In the case of `O=C(Oc1ccc(Br)cc1)N1CCN2CCC1CC2`, the result was inactive.

Consider `Cc1cccc(N)c1N`, for which the result was inactive.

Turning to `OCCCBr`, the outcome was inactive.

On to `Clc1ccc(C(c2ccc(Cl)cc2)C(Cl)Cl)cc1`, for which the half-maximal activity concentration (AC50) was 32.2 µM (active).

For `CC(C)(OOC(C)(C)c1ccccc1)c1ccccc1`, the result was inactive.

`CCCCCOC(=O)c1ccccc1C(=O)OCCCCC`: the result was inactive.

For `CCCCCCCCOC(=O)c1ccc(C(=O)OCCCCCCCC)c(C(=O)OCCCCCCCC)c1`, the outcome was inactive.

As to `c1ccc2c(c1)-c1cccc3cccc-2c13`, the outcome was inactive.

As to `ClC1=C(Cl)[C@]2(Cl)[C@H]3[C@H]([C@@H]4C=C[C@H]3C4)[C@@]1(Cl)C2(Cl)Cl`, the AC50 is 30.3 µM (active).

Turning to `CN(C)C(=O)Nc1ccc(Cl)cc1`, the outcome was inactive.
